Inconclusive results are not listed. Activity calls are given as the source filed them. The calls were made as follows, unless noted: active = hit-call score of the fitted dose curve at least 0.9, where 1 is the maximum; inactive = score below 0.9.

Test [1] is described as follows: ACEA_ER_80hr: ACEA Biosciences xCELLigence Real-Time Cell Analysis on Estrogen Receptor Agonism for Proliferation (AID 2282667; active = hit-call score of the fitted dose curve at least 0.9, where 1 is the maximum). Particulars: T47D proliferation, impedance (xCELLigence), 80 h. In short, it runs like this:
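T-47D cells monitored by electrical impedance (xCELLigence) with compound present throughout; 80 h timepoint, positive-direction fitting versus DMSO. Eight-point 1:4 dilutions from 100 uM final, duplicate plates.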

Test [2] in a line: APR_HepG2_CellCycleArrest_24hr: Apredica 24-hour HepG2 Assay for Cell Cycle Arrest (AID 2282905).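 Also: cell cycle arrest scored as ratio of 2N to 4N nuclear DNA content.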 The following applies: imaging, actives raise or lower the signal. In short, it runs like this: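 After 24 h exposure at 0.39–200 uM in 0.5% DMSO, fixed cells received Hoechst 33342 staining. Imaging quantified per-nucleus DNA content; gain or loss fitted against DMSO controls.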

A short description of test [3]: APR_HepG2_NuclearSize_24hr: Apredica 24-hour HepG2 Assay for Nuclear Size (AID 2282907). The following applies: high-content imaging, actives raise or lower the signal. In short, it runs like this:
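Nuclear size from Hoechst 33342-stained, formaldehyde-fixed HepG2 nuclei imaged by high-content microscopy, after 24 h dosing at ten concentrations from 0.39 to 200 uM in 0.5% DMSO; gain or loss relative to DMSO baseline.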

The nature of test [4]: APR_HepG2_CellLoss_24hr: Apredica 24-hour HepG2 Assay for Cell Loss (AID 2282908).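 As to AC50: fit in both directions so a hit may be cell loss or gain.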 Particulars: high-content imaging. In short, it runs like this: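 Nuclei stained with Hoechst 33342 after formaldehyde fixation (3.7%) were imaged at 20x to count cells. Exposure lasted 24 hr, at ten concentrations from 0.39 to 200 uM in duplicate, with 0.5% v/v DMSO. Fit bidirectional, relative to DMSO.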

Test [5] can be described thus: APR_HepG2_MicrotubuleCSK_24hr: Apredica 24-hour HepG2 Assay for Microtubule CSK Stabilty (AID 2282909). Particulars: HepG2 microtubule cytoskeleton imaging, actives raise or lower the signal. In short, it runs like this: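 Fixed HepG2 cells were stained for alpha-tubulin and imaged after 24 hr exposure to ten concentrations spanning 0.39–200 uM in 0.5% DMSO. Signal change was fitted in both directions relative to DMSO; taxol was the positive control.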

Test [6] in a line: APR_HepG2_MitoticArrest_24hr: Apredica 24-hour HepG2 Assay for Mitotic Arrest (AID 2282910). The following applies: high-content imaging, actives raise or lower the signal. In outline: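 Treatment lasted 24 hr in the human HepG2 line at 0.39–200 uM, solvent held at 0.5% DMSO. Fixed cells were stained with Hoechst 33342 and anti-phospho-histone H3, imaged at 20x, and analysed by gain- or loss-of-signal fitting against DMSO.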

A short description of test [7]: APR_HepG2_MitoMembPot_24hr: Apredica 24-hour HepG2 Assay for Mitochondrial Membrane Potential (AID 2282911). The following applies: imaging, actives raise or lower the signal. In short, it runs like this: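 HepG2 cells exposed 24 h to 0.39–200 uM compounds in duplicate, 0.5% v/v DMSO final. MitoTracker Red CMXRos 250 nM loaded 30 min before formaldehyde fixation; high-content imaging at 20x, bidirectional fit versus DMSO.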

The nature of test [8]: APR_HepG2_MitoMass_24hr: Apredica 24-hour HepG2 Assay for Mitochondrial Mass (AID 2282912). The following applies: high-content imaging, actives raise or lower the signal. In short, it runs like this: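 Endpoint is MitoTracker Red CMXRos (250 nM, 30 min, pre-fixation) intensity from 20x high-content imaging, nuclei located by Hoechst. Human HepG2 cells received ten concentrations from 0.39 to 200 uM in 0.5% DMSO for 24 hr, duplicate wells. Bidirectional fit relative to DMSO.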

Test [9] in a line: APR_HepG2_p53Act_24hr: Apredica 24-hour HepG2 Assay for p53 Activation (AID 2282913).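 Also: p53 protein immunofluorescence averaged per cell in HepG2 with Hoechst nuclei.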 The following applies: high-content imaging, actives raise or lower the signal. In short, it runs like this:
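HepG2 cells exposed 24 h to compounds at 0.39–200 uM in duplicate, 0.5% v/v DMSO final; fixed, permeabilized, stained with anti-p53 antibody and Hoechst 33342; fluorescence imaging; bidirectional curve fit versus DMSO.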

The nature of test [10]: APR_HepG2_CellCycleArrest_72hr: Apredica 72-hour HepG2 Assay for Cell Cycle Arrest (AID 2282914). The following applies: high-content imaging, actives raise or lower the signal. In short, it runs like this: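 HepG2 cells exposed 72 h in duplicate to 0.39–200 uM compound, 0.5% DMSO final. Formaldehyde-fixed, Hoechst 33342-stained nuclei imaged at 20x, six fields per well; DNA content per valid cell quantified by cell-cycle image analysis, bidirectional fit versus DMSO.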

`Cc1ccc(N(C)C)cc1`: the compound was classed as inactive in [1], in test [2], in [3], in [4], in test [5] and in [6]. For the same compound, the compound was called inactive in test [7], in test [8], in test [9] and in [10].
`COc1cccc2c1C(=O)c1c(O)c3c(c(O)c1C2=O)C[C@@](O)(C(=O)CO)C[C@@H]3O[C@H]1C[C@H](N)[C@H](O)[C@H](C)O1`: the compound was called inactive in test [1], in test [3], in [4], in [5] and in test [7]. Further, the AC50 (as a rule, the concentration giving half of the maximal activity seen) in [2] is 4.04 µM (active); in test [6] it was 1.72 µM (active); in [8], 24.6 µM (active); in test [9], 0.276 µM (active); in test [10] it was 3.58 µM (active).
Regarding `CC=Cc1ccc(O)c(OC)c1`, the call in [1], in [3], in test [4], in test [5], in test [6] and in test [7] was inactive. In addition, the outcome in [8], in test [9] and in test [10] was inactive. In addition, the AC50 in [2] was 105 µM (active).
In the case of `COc1ccc2c(c1)c(CC(=O)O)c(C)n2C(=O)c1ccc(Cl)cc1`, the call in [1], in test [3], in [4], in test [5], in test [6] and in test [7] was inactive. Also, the outcome in [8] and in test [9] was inactive. In addition, the concentration at half-maximal activity (AC50) in test [2] was 76.4 µM (active); in [10], 100 µM (active).
Regarding `CC(=O)OCCOCCOCCOC(C)=O`, the compound was classed as inactive in [1], in test [2], in test [3], in [4], in test [5] and in test [6]. Further, the compound was called inactive in test [7], in [9] and in [10].
As for `CC(CO)OC(C)CO` (stereo not given) (tested in a mixture with another compound), the outcome in test [1], in [2], in [3], in test [4], in test [5] and in test [6] was inactive. The compound was called inactive in [7], in [8], in test [9] and in test [10].
`CN1CCCC1=O`: the compound was classed as inactive in test [1], in [2], in test [3], in [4], in test [5] and in test [6]. The compound was called inactive in [7], in test [8], in test [9] and in test [10].
For `CCCCCCCCCCCC(=O)OC`, the call in test [1], in [2], in test [3], in test [4], in test [5] and in test [6] was inactive. In addition, the outcome in [7], in test [8], in [9] and in [10] was inactive.
With `CCOC(=O)C(C)(C)Oc1ccc(Cl)cc1`, the call in test [1], in [2], in test [3], in [5], in test [8] and in test [9] was inactive. Moreover, the compound was classed as inactive in test [10]. The concentration at half-maximal activity (AC50) was 115 µM (active) in [4] and 121 µM (active) in test [7].
For `CNC(=O)[C@H]1O[C@@H](n2cnc3c(NCc4cc(Cl)ccc4OCc4cc(C)no4)ncnc32)[C@H](O)[C@@H]1N`, the outcome in test [1], in test [2], in test [3], in test [4], in [5] and in test [8] was inactive. The outcome in [9] and in test [10] was inactive. The AC50 in test [7] is 0.0385 µM (active).
With `COc1cc(C=O)ccc1O`, the compound was classed as inactive in [1], in test [2], in test [3], in test [4], in test [5] and in [6]. The compound was called inactive in test [7], in test [8], in [9] and in test [10].
As to `O=C(O)CCCCC(=O)O`, the compound was called inactive in [1], in test [2], in [3], in test [4], in [5] and in test [6]. The call in test [7], in test [9] and in [10] was inactive.
Turning to `NC(=O)Cn1c(=O)cc(CCN2CCN(c3nccc4sccc34)CC2)c2ccc(F)cc21`, the compound was called inactive in test [1], in [2], in [3], in [4], in test [5] and in test [7]. Besides, the call in test [8], in test [9] and in test [10] was inactive.
With `COc1cc(/C=C/C(=O)CC(=O)/C=C/c2ccc(O)c(OC)c2)ccc1O`, the outcome in test [1], in test [2], in test [3], in test [5] and in test [10] was inactive. For the same compound, the concentration at half-maximal activity (AC50) in [4] was 38 µM (active); in test [6], 56.1 µM (active); in [7], 48 µM (active); in test [9], 84.6 µM (active).
With `O=c1c(O)c(-c2ccc(O)c(O)c2)oc2cc(O)cc(O)c12`, the concentration at half-maximal activity (AC50) in test [1] is 26.4 µM (active); in test [2] it was 58.4 µM (active); in test [7], 64.2 µM (active); in test [10], 103 µM (active). For the same compound, the call in test [3], in test [4], in [5], in [6] and in test [9] was inactive.
Regarding `NS(=O)(=O)c1cc2c(cc1Cl)NCNS2(=O)=O`, the result in test [1], in [2], in test [3], in [4], in test [5] and in test [6] was inactive. In addition, the outcome in [7], in [9] and in test [10] was inactive.
Turning to `COCCOCCOC`, the result in [1], in test [2], in test [3], in [4], in test [5] and in [6] was inactive. The call in test [7], in [8], in test [9] and in test [10] was inactive.
In the case of `CCCCCCCCCCC`, the compound was called inactive in test [1], in [2], in test [3], in [4], in test [5] and in test [6]. The compound was called inactive in test [7], in test [8], in test [9] and in [10].
For `CC1(C)CC(N=C=O)CC(C)(CN=C=O)C1` (stereo not given), the outcome in test [1], in test [2], in test [3], in test [4], in test [5] and in test [6] was inactive. Besides, the compound was called inactive in [7], in test [8] and in test [9]. Moreover, the AC50 in [10] is 92.5 µM (active).
For the compound `FC(F)(F)C(F)(F)C(F)(F)C(F)(F)C(F)(F)C(F)(F)CCI`, the compound was classed as inactive in test [1], in test [2], in [3], in test [4], in test [5] and in [7]. Besides, the result in [8], in test [9] and in test [10] was inactive.
Regarding `Cc1ccc2ncccc2c1`, the outcome in test [1], in test [2], in test [3], in test [4], in test [5] and in test [6] was inactive. Besides, the compound was called inactive in test [7], in [9] and in test [10].

The values above are taken from PubChem BioAssay (EPA / NIEHS).
